# An excerpt weighted towards active compounds, which were near 0.99% of everything screened.
# TRPV1 PAM: enhances activation of the human vanilloid receptor TRPV1; Q8NER1; TRPV1-expressing cells, Fluo-8 calcium influx, capsaicin EC20 potentiation; potentiation, % at 8.33 µM; 320,000 compounds, 0.02% hits; AID 540277; in the data active means potentiation above about 80%; inconclusive means between about 30% and that limit; further: 0% is about no effect
#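 Fluo-8 calcium influx in TRPV1-expressing cells, kinetic read (ex 480/em 520 nm). Compound added and read 3 min for agonist activity, followed by capsaicin at EC20 final and 2 min further read for enhancement.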
# TRHR ag: TRH receptor (human) agonism. activation, % at 2 µM. 360,000 compounds, 0.18% hits. P34981. TRHR cells, calcium flux fluo-8, FDSS agonist mode; in the data active means activation above about 30%; further: 0% is about no effect
#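 TRHR-expressing cells loaded with fluo-8 calcium dye; 23 nL library compound pin-transferred, kinetic FDSS fluorescence (Ex 480/Em 530) recorded about 180 s for agonist-induced calcium release, before a 10 nM TRH EC20 addition for potentiator mode.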
# TRPV1 agonist: agonists of human vanilloid receptor 1 (TRPV1); TRPV1-expressing cells, Fluo-8 calcium influx, agonist mode; 320,000 compounds, 0.19% hits; activation, % at 8.33 µM; Q8NER1; in the data active means activation above about 80%; inconclusive means between about 30% and that limit; further: 0% is about no effect
#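 TRPV1-expressing cells were cultured overnight at 35.5C and loaded with Fluo-8 calcium dye for 40 to 90 min at room temperature. After a 10 s baseline, compound was added and calcium influx was read kinetically for 3 min (ex 480/em 520 nm).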
# TRPML1 agonist: agonists of human TRPML1 channel. 410,000 compounds, 0.12% hits. TRPML1-expressing cells, Ca2+ dye fluorescence, FDSS. activation, % (no concentration beside the values). Q9GZU1; in the data active means activation above about 50%; inconclusive means mostly about 30% to 49%; further: 0% is about no effect
#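 Kinetic FDSS Ca2+ read in Tet-induced TRPML1-DL cells (ABD Ca8 dye plus quencher, 45-90 min RT loading): baseline, then compound, then 110 s agonist window; EC80 agonist 54-4 at 4uM final added afterwards for a 110 s antagonist window.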
# TRPML1 inh: human mucolipin-1 channel inhibition. activity change, negative = inhibition, % (no concentration beside the values). AID 624415. TRPML1-inducible cells, Ca2+ dye fluorescence, FDSS; hits give low values; inhibition of EC80 agonist-evoked calcium signal. 390,000 compounds, 0.02% hits; in the data active means activity change below about -50%; inconclusive means between about -30% and that limit;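 further: stimulus is agonist 54-4 at its EC80 concentration; on the % scale 0 is the no-effect control and ±100 the full control effect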
#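 Tet-induced TRPML1-DL cells loaded with Ca8 no-wash calcium dye were read kinetically on FDSS. Compound addition was followed by EC80 agonist 54-4 (4 uM final); inhibition was read over 110 s.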
# TRHR enhancer: allosterically enhances the human TRH receptor. 360,000 compounds, 0.66% hits. enhancement, % at 2 µM. TRHR cells, fluo-8 calcium fluorescence, EC20 TRH enhancement. P34981; in the data active means enhancement above about 30%; further: 0% is about no effect
#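 TRHR-expressing cells loaded with fluo-8 calcium dye were read kinetically (ex 480/em 530) during compound addition, then stimulated with an EC20 of TRH (10 nM final). Enhancement of the Gq-mediated intracellular calcium response was scored.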
# * marks the source's active call; other numbers are inactive results; ? = inconclusive; · = not tested or not shown.
SMILES,TRPV1 PAM,TRHR ag,TRPV1 agonist,TRPML1 agonist,TRPML1 inh,TRHR enhancer
O=C(O)c1ccc2c3c(cccc13)C(=O)N(c1ccccc1)C2=O,0,0,2,1,-7,6
O=C1CN(C(=O)COC(=O)CCSc2ccccc2Cl)c2ccccc2N1,26,-1,-3,0,-13,33*
Cc1ccc(NC(=O)CSc2nccn2Cc2ccco2)cc1,-17,3,7,1,-10,-2
COc1ccc(NC(=O)c2cc3c(Cl)nc4ccccc4c3s2)cc1OC,-1,0,4,0,9,9
Cc1ccc2c(C)c(C(=O)NCC3CCOCC3)oc2c1C,·,·,·,-1,11,·
Cc1ccccc1-n1c2nc(=O)n(C)c(=O)c-2cc2ccccc21,-11,0,4,0,1,-3
COc1ccc(C(=O)Nc2ccc(C3(C#N)CCCC3)cc2)cc1,-29,0,89*,0,-2,0
CCOC(=O)/C(C#N)=C/c1ccc(-c2ccc(Br)cc2)o1,·,9,·,0,24,37*
COCCCNC(=O)CCc1c(C)nc2c(c(C)nn2-c2ccc(C)cc2)c1C,-25,0,?,·,·,-9
Cc1ccc(NC(=O)CN(C)Cc2cccs2)cc1Cl,-10,0,6,0,-5,33*
CC(=O)c1ccc(N2CCN(C(=S)NCc3ccco3)CC2)cc1,-4,0,3,2,-14,-7
CCN(CC)S(=O)(=O)c1ccc(/C=C/C(=O)Nc2ccc(N3CCOCC3)cc2)cc1,-18,0,90*,-1,-9,-3
CCc1ccc(C2=C(C)C(N3CCC(C(=O)NCCc4ccco4)CC3)=NS2(=O)=O)cc1,·,-1,·,1,-23,-7
O=C(C1CCN(S(=O)(=O)c2ccccc2)CC1)N1CCc2ccccc21,-1,247*,?,0,12,60*
Cc1ccc(-c2csc(=Nc3ccccc3)n2Cc2ccc3c(c2)OCO3)cc1,·,1,·,0,4,-6
O=C(/C=C/c1cc(Br)ccc1F)Nc1cccnc1,8,-1,80*,0,5,5
Fc1ccc(C2=CC(c3ccc(Br)o3)n3ncnc3N2)cc1 (configuration not stated),-15,4,?,?,8,-2
Cc1cc(C)c(C(=O)N2CCCC(Nc3ccc(F)cc3)C2)o1 (configuration not stated),-6,0,83*,1,10,-8
CCc1nn(CC(=O)NCCN(CC(C)C)CC(C)C)c(=O)c2cc3sc(C)cc3n12,·,0,·,2,-14,55*
Clc1ccc2nc(-c3cccs3)c(Nc3ccc4c(c3)OCCO4)n2c1,·,-1,·,0,1,-2
O=C(Nc1ccc(F)c(Cl)c1)Nc1ccc(Cl)cn1,4,1,-1,0,7,5
CC(=O)N1N=C(c2ccccc2)OC12CCCC2,1,0,2,0,-7,-2
CCC(C)(C)c1ccc(OCC(=O)Nc2ccncc2)cc1,-7,0,90*,0,14,2
CCNC(=O)C1CCCN(c2nn3cc(-c4ccc(C)cc4)nc3s2)C1 (configuration not stated),·,0,·,2,34,-7
CCN(CC(=O)NCc1ccc(F)cc1)C(=O)/C=C/c1cccs1,-10,-1,7,1,-21,38*
SMILES,TRPV1 PAM,TRHR ag,TRPV1 agonist,TRPML1 agonist,TRPML1 inh,TRHR enhancer
Fc1ccccc1CNC(=S)NCc1ccc(Cl)cc1,9,1,84*,0,23,-7
COc1cc2cc(CNc3ccccc3)c(=O)n(CC(=O)Nc3cc(C)cc(C)c3)c2cc1OC,·,34*,·,4,-5,0
Cc1cccc(N2C(=O)c3cccc4cccc(c34)C2=O)c1,16,0,-6,·,·,1
CCOC(=O)c1ccc(Nc2c(-c3ccc(N(C)C)cc3)nc3nc[nH]n23)cc1,·,2,·,1,-1,5
O=C(COc1ccccc1C(=O)Nc1ccccc1)NCCCCc1ccccc1,·,·,·,2,·,·
CC1CCN(CCCNS(=O)(=O)c2cc(Br)cc3c2N(C(=O)C2CC2)CC3)CC1,-1,-1,3,-1,5,33*
COc1ccc(C)cc1-n1cnc2cc(C(=O)NC3CCCC3)ccc21,·,-1,·,2,9,-9
CCOC(=O)CC(NC(=O)Cn1nnc(-c2ccc(C(F)(F)F)cc2)n1)c1ccc(C)cc1 (configuration not stated),·,5,·,1,14,1

# High-throughput results: PubChem, National Center for Advancing Translational Sciences (NCATS)
